# Laboratory results published in PubChem BioAssay (NCI).
# The panel holds about 83,000 compounds, 20% with a hit somewhere; the sample as a whole holds those more often.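 Percent growth is the endpoint: 0 to 100 indicates growth inhibition (40 means 60% inhibition), 0 means no net growth, and negative values indicate cell death.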 Values without a mark were called inactive. The source made the active and inactive calls. Rule for the calls: active = growth percent below 10; inactive = the rest.
# Tests used:
# Assay in all cases: NCI-60 one-dose screen, 48 h (100 = growth as untreated, 0 = no growth, -100 = all killed)
# Conditions in all cases: 10 µM unless noted
# BT-549 breast = tested on: BT-549 breast
# MDA-MB-435 melanoma = tested on: MDA-MB-435 melanoma
# SW-620 colon = tested on: SW-620 colon
# MCF7 breast = tested on: MCF7 breast
# HCT-116 colon = tested on: HCT-116 colon
# HCC-2998 colon = tested on: HCC-2998 colon
# KM12 colon = tested on: KM12 colon
SMILES,growth (BT-549 breast),growth (MDA-MB-435 melanoma),growth (SW-620 colon),growth (MCF7 breast),growth (HCT-116 colon),growth (HCC-2998 colon),growth (KM12 colon)
Cc1ccc(SC2c3ccc(C)cc3Oc3nc(N)c(C#N)c(N)c32)cc1 (centres undefined),78.9%,91.6%,64.6%,5.14% (active),81.7%,103%,96.8%
COc1ccc(C2CC(c3ccc(OC)cc3O)=NN2c2ccc(S(N)(=O)=O)cc2)cc1 (centres undefined),58.2%,36.8%,50.6%,13.7%,20.5%,54.4%,23.7%
COc1cc(/C=C/C(=O)/C=C/c2cc3ccc(Cl)cc3n(Cc3ccccc3)c2=O)ccc1O,-19.2% (active),-19.1% (active),3.39% (active),26.2%,-82.6% (active),-73.8% (active),-52.3% (active)
CC(=O)c1ccc(NC(=O)CSc2nnc(-c3cc(-c4ccc(C)cc4)nc4ccccc34)o2)cc1,59.1%,80.9%,28.4%,26.6%,-7.47% (active),102%,72%
Nc1ccc(C2=NN(C(=O)c3cc(-c4ccc(Cl)cc4)nc4ccccc34)C(c3ccccc3)C2)cc1 (centres undefined),35.1%,-24.3% (active),22.5%,12.7%,24.7%,59.6%,24.5%
CC[C@]12C=CCN3CC[C@@]4(c5ccc(OC)cc5N(C)[C@H]4[C@@](O)(C(=O)OC)[C@@H]1OC(=O)CCC(=O)O[C@H]1CC[C@H]4[C@@H]5CC[C@H]6CC(=O)CC[C@]6(C)[C@H]5CC[C@]14C)[C@@H]32,11.6%,29.4%,21.3%,9.98% (active),9.84% (active),41.4%,22.4%
O=c1nc(-c2ccccc2)c2cc(-c3ccc(N4CCCC4)nc3)ccc2[nH]1,64%,-1.96% (active),45.8%,35.4%,45.7%,80.5%,56.7%
CN(C)CCCn1c2c(c3cc(-c4ccco4)ccc3c1=O)C(=O)c1ccccc1-2,83.9%,66.6%,30.2%,-21.6% (active),26.6%,71.7%,44.4%
O=C(Nc1nccs1)c1noc2ccccc12,102%,105%,98.8%,63.9%,93.8%,105%,94.3%
COc1cc(/C=C/C(=O)c2cccs2)ccc1OCc1ccc(Cl)nc1,91.4%,76.7%,58.2%,9.24% (active),75.1%,99.8%,28.5%
Nc1c(C(=O)Nc2cccc3ccccc23)sc2nc3c(cc12)CCCCCC3,32%,-39.3% (active),22.4%,20.6%,7.05% (active),43.3%,21.9%
Cn1nc(C(F)(F)F)c(-c2cc(C(F)(F)F)cc(C(F)(F)F)c2)c1-c1ccc(OCc2ccc(Cl)cc2)cc1O,2.72% (active),11.4%,13.1%,3.01% (active),3.65% (active),5.78% (active),5.04% (active)
Cc1nc(C)c(C)nc1C,110%,108%,103%,101%,98.4%,95.6%,105%
CS(=O)(=O)O[C@@H]1C(=O)N(c2cc3c4ccccc4ccc3c3ccccc23)[C@H]1c1ccc(F)cn1,44.6%,-26% (active),22.5%,21.6%,14.3%,60.1%,23%
CCn1cc(C(=O)O)c(=O)c2cc(F)c(N3CCN(CC(=O)Nc4ccc(/C(C)=N/OC)cc4)CC3)cc21,92.5%,102%,110%,93.8%,104%,101%,94.5%
CCOCCc1c(O)nc(SC)[nH]c1=O,110%,120%,90.9%,99.7%,100%,39.4%,101%
O=C(/C(=C/c1ccc([N+](=O)[O-])cc1)SCc1ccc(F)cc1)c1ccc(Cl)cc1,84.9%,43.9%,1.44% (active),-21.8% (active),0.116% (active),84.3%,19.5%
CCOC(=O)c1c(-c2ccc(O)cc2)c(C#N)c2c(C#N)c(N)nn2c1N,60.9%,1.63% (active),42.6%,31.5%,67.6%,80.9%,47.5%
CCOc1ccc(C2N(c3cc(OC)c(OC)c(OC)c3)C(=O)C2(F)F)cc1 (centres undefined),44.2%,16.8%,25.5%,17.2%,8.92% (active),81.7%,28%
COc1c(O)cc2oc3cc(O[C@@H]4OC(C)[C@@H](O)[C@H](O)C4O)c(CC=C(C)C)c(O)c3c(=O)c2c1CC=C(C)C (some centres undefined),99.3%,97.9%,101%,76%,94.1%,94.8%,87.8%
NS(=O)(=O)c1ccc(N2Cc3cc(Cl)ccc3OC3=C2C(=O)N(CC2CCCCC2)C3=O)cc1,-76.4% (active),-73.9% (active),-77.5% (active),-71.5% (active),-85.6% (active),-72.9% (active),4.52% (active)
COc1cc(C(=O)Nc2cc(OC)c3ccn(C)c3c2)cc2c1C[C@]1(C)CC[C@@H](O)C(C)(C)[C@H]1O2,8.8% (active),-36.1% (active),2.19% (active),6.32% (active),12.6%,37.4%,27%
CC(=O)OCC1OC(OC2C(COC(C)=O)OC(OCCC[S-])C(OC(C)=O)C2OC(C)=O)C(OC(C)=O)C(OC(C)=O)C1OC(C)=O.[Au+].c1ccc(CN2[CH-]N(Cc3ccccc3)C(c3ccccc3)=C2c2ccccc2)cc1 (centres undefined),25.3%,18.9%,18.5%,7.42% (active),9.17% (active),45.2%,26.7%
CCOC(=O)NC(Cc1ccccc1)c1ccccc1 (centres undefined),96.5%,114%,95.2%,101%,96%,104%,110%
Nc1c(C(=O)Nc2ccccc2Cl)sc2nc3c(cc12)CN(Cc1ccccc1)CC3,93.8%,107%,94.1%,92.9%,103%,96.5%,96.1%
COc1cc2c(cc1OCCCOc1cc3c(cc1OC)C(=O)N1CC(F)(F)C[C@H]1C=N3)N=C[C@@H]1CC(F)(F)CN1C2=O,-38.5% (active),-11.8% (active),1.84% (active),13.8%,4.77% (active),-7.61% (active),-18.5% (active)
O=C(O)c1cn(C2CC2)c2cc(N3CCN(C(=O)CSc4nnc(-c5ccc(Cl)cc5)n4-c4ccccc4)CC3)c(F)cc2c1=O,99.1%,102%,109%,110%,103%,102%,103%
